Assay outcomes deposited in PubChem by several laboratories.
HSP90 refold inh – inhibitors of HSP90 luciferase refolding in rabbit reticulocyte lysate; inhibition, % at 5.6 µM; hit rate 0.91% among 290,000; luciferase refolding luminescence, 3 h;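 active = inhibition above the screen-wide mean plus 3 SD, computed separately per campaign, cut at about 16% in these data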;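 note: inhibitors lower the luminescence because luciferase stays unfolded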
HSF1 inhib – HSF1 inhibition; NIH3T3-HGL HSE-luciferase, MG132-induced, luminescence 8 h; stronger effect = lower value; activity change, negative = inhibition, % at 7.5 µM (by protocol); hit rate 0.77% among 300,000; AID 2098;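 active = more than half of replicate wells show activity change below -50%, luminescence cut by over half; inconclusive = some wells, but at most half, below -50%; inactive = no replicate well below -50%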;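 note: luciferase reports HSF-1 transcriptional activity via heat shock element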
Platelet DG rel – platelet dense granule release activity. hit rate 0.22% among 300,000. human platelet-rich plasma, SFLLRN dense granule ATP release, luminescence. inhibition, %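 (compounds screened at 7.5 µM in platelet-rich plasma)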;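 active = mean replicate score, as percent of positive control, at or above 50; inconclusive = mean below 50 but at least one replicate at or above 50; inactive = mean and every replicate below 50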
dFosB act – activators of mouse delta FosB homodimer; hit rate 0.99% among 340,000; purified delta FosB, TAMRA-CDK5 oligo fluorescence polarization; percent of positive-control signal above neutral wells; activation, % at 25 µM; AID 493131; P13346;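 active = mean activation above about 17%, with every replicate also reaching it, limit read from the data, passing the limit was not always enough; inconclusive = only one of the two conditions met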
Target sequence (P13346 whole entry, looked up): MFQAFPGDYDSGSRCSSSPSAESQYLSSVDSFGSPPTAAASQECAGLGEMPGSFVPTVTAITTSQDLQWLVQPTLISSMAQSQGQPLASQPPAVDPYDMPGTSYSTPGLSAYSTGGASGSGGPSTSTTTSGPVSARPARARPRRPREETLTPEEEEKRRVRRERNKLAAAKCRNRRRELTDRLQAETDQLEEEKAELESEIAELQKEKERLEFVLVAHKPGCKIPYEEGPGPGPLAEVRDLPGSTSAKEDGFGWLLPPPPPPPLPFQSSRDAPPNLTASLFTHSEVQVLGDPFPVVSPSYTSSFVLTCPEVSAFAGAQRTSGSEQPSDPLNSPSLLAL
MPTP block – permeability transition pore inhibition; inhibition, % at 10 µM; isolated mouse mitochondria, Ca2+ swelling absorbance, 30 min; hit rate 1.4% among 360,000; AID 602449;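 active = inhibition of 50% or more, scaled per plate between neutral and stimulator controls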
HSF1 activator – increases HSF-1 driven luciferase reporter signal; NIH3T3-HGL HSF-1 luciferase reporter, MG132, 8 h; 100% = twice DMSO control signal; activation, % at 9 µM; hit rate 1.7% among 300,000;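 active = mean replicate activation of at least 50% with a set share of replicates each reaching 50%; inconclusive = only one of those two conditions met; inactive = mean below 50% and too few replicates reaching it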
HSP90 confirm – confirmation of HSP90 inhibitors | shares compounds with HSP90 refold inh | rabbit reticulocyte lysate, luciferase refolding luminescence, 3 h | inhibition, % at 5.9 µM | hit rate 64% among 2,300 | AID 1846; in the data active = inhibition above about 18%
luciferase ctr – counter-screen for HSP90 inhibitors: inhibitors of firefly luciferase; purified native firefly luciferase, luminescence; shares compounds with HSP90 refold inh; inhibition, % at 5.9 µM; hit rate 48% among 2,300;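 active = inhibition above the mean inhibition of all tested sample wells plus 3 SD, cut at about 10% in these data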
Large screens that a line does not name were inactive (follow-up assays come after a bar, where shown). A selection: hits, their analogues and other compounds. The true share with any hit is near 4.9%.

O=C(Nc1ccc2nc3n(c(=O)c2c1)CCCCC3)c1c(F)ccc([N+](=O)[O-])c1F	HSP90 refold inh 24.4 | HSP90 confirm inactive | luciferase ctr inactive
Cc1[nH]c2ccccc2c1C(=O)CSC(=S)N(C)C1CCCCC1	none
CCN(CC)C(=O)c1cccc(-c2csc(C(O)c3cccc(Cl)c3)n2)c1 (configuration not stated)	none (no result: HSP90 refold inh, HSF1 inhib, Platelet DG rel, dFosB act, HSF1 activator)
Cc1ccc2nc(C)cc(C(=O)OCC(=O)Nc3cccnc3Cl)c2c1	none
c1cc2c3c(cccc3c1)NC1(CCC3(CC1)Nc1cccc4cccc(c14)N3)N2	none
CCOC(=O)CNC(=O)c1sc(NC(=O)c2ccccc2F)nc1C	HSP90 refold inh 70 | HSP90 confirm 74 | luciferase ctr 12
Cc1cc(C(=O)N/N=C/c2ccc(O)c(O)c2O)c(C)n1-c1ccccc1	HSP90 refold inh 17 | HSP90 confirm inactive | luciferase ctr inactive
Cc1ccc(N2C(=O)C3ON(c4ccccc4)C(c4ccncc4)C3C2=O)cc1 (configuration not stated)	none
COc1ccc(C(=O)c2coc3ccc(O)c(CN4CCCC4)c23)cc1	HSP90 refold inh 50 | HSP90 confirm inactive | luciferase ctr inactive
COc1ccc(/C=N/Nc2ccc(C(=O)O)cc2)cc1Br	HSP90 refold inh 60, HSF1 inhib -78, Platelet DG rel 68 | HSP90 confirm 76 | luciferase ctr 76
Cc1cc(-c2csc(NC(=O)c3cc4ccccc4o3)n2)c(C)n1C	HSP90 refold inh 41.3 | HSP90 confirm 34.0 | luciferase ctr inactive
C(=C\c1nc2ccccc2[nH]1)/c1ccccc1	HSP90 refold inh 31, Platelet DG rel inconclusive | HSP90 confirm 54 | luciferase ctr 48
CC1(C)CC(=O)C=C(c2ccc3c(c2)OCO3)C1	none (no result: HSP90 refold inh)
CC1=C(C(=O)N(C(C)C)C(C)C)CC(CC(=O)NC(c2ccccc2)c2ccccc2)C(=O)N1CCCN1CCCC1=O (configuration not stated)	none (no result: HSP90 refold inh, HSF1 inhib, Platelet DG rel, dFosB act, HSF1 activator)
O=C(COC(=O)c1cc(Br)ccc1Cl)NC1CCCC1	none
CCn1cc(C(=O)O)c(=O)c2cc(F)c(N3CCN(C(=S)NC(=O)c4ccccc4Br)CC3)cc21	none
CC(C)(C)NC(=O)C1(C)CCC(=O)N1C1CC1 (configuration not stated)	none (no result: HSP90 refold inh, HSF1 inhib, Platelet DG rel, dFosB act, HSF1 activator)
Cc1ccc(S(=O)(=O)NCCCNS(=O)(=O)c2ccccc2)cc1	HSP90 refold inh 24.8 | HSP90 confirm inactive | luciferase ctr inactive
O=C(c1cc(-c2ccc(Cl)cc2Cl)on1)N1CCOCC1	HSP90 refold inh 30 | HSP90 confirm 46 | luciferase ctr 43
Cc1nn(Cc2c(F)c(F)c(F)c(F)c2F)c(C)c1NC(=O)c1cccc(COc2ccc(Cl)cc2)c1	none (no result: HSF1 inhib, HSF1 activator)
Cc1cc(N/N=C/c2ccccc2F)nc(NCc2ccccc2)n1	none
CN(Cc1ccccc1F)c1ncnc2sccc12	none
CC(C)CC1Nc2ncnc(N3CCN(c4ccccn4)CC3)c2N(Cc2ccc(Cl)cc2)C1=O (configuration not stated)	none (no result: HSP90 refold inh, HSF1 inhib, Platelet DG rel, HSF1 activator)
C=CCOc1c(Br)cc(/C=N/Nc2ccc(C(=O)O)cc2)cc1OCC	HSP90 refold inh 20, HSF1 inhib -53 | HSP90 confirm 24 | luciferase ctr 10
NC(=O)c1cccc(-c2cc(Nc3ccc(OC(F)(F)F)cc3)ncn2)c1	none (no result: HSP90 refold inh)
Brc1ccc2nc(C3CCCCC3)c(CC3CCCCC3)n2c1	none (no result: HSP90 refold inh, HSF1 inhib, Platelet DG rel, dFosB act, HSF1 activator)
Cc1cc(C)nc(SC2=CS(=O)(=O)c3ccccc32)n1	none
CC(=O)c1cccc(NC(=O)c2ccc(N(Cc3ccccc3C)S(C)(=O)=O)cc2)c1	none
O=C(NCCc1cccs1)c1ccc(Cl)cc1	HSP90 refold inh 19 | HSP90 confirm 45 | luciferase ctr 41
N/C(=N\OC(=O)/C=C/c1ccccc1Cl)c1ccccn1	HSP90 refold inh 28 | HSP90 confirm 55 | luciferase ctr 57
Cc1[nH]n(-c2ccccc2)c(=O)c1C(c1ccccc1[N+](=O)[O-])C(C#N)C#N (configuration not stated)	HSP90 refold inh 28 | HSP90 confirm inactive | luciferase ctr inactive
Oc1c(C=Nc2cccc3cccnc23)sc2ccccc12	HSP90 refold inh 37 (no result: dFosB act, MPTP block) | HSP90 confirm 23 | luciferase ctr 50
CCOC(=O)CC1c2nc3ccccc3cc2CN1C(=O)OCC (configuration not stated)	none (no result: HSP90 refold inh, HSF1 inhib, Platelet DG rel, dFosB act, HSF1 activator)
c1csc(CNc2ccc3c(c2)OCCO3)c1	HSP90 refold inh 31 (no result: HSF1 inhib, Platelet DG rel, HSF1 activator) | HSP90 confirm 21 | luciferase ctr 15
COCCn1ccc2c(OCC(=O)NCc3ccccc3)cccc2c1=O	none (no result: HSP90 refold inh)
COc1ccccc1-c1cc(C(=O)NC2CCCC2)no1	none
COc1ccc(C(=O)CN2C(=O)c3ccccc3S2(=O)=O)cc1Br	none
OC(Cc1ccccc1Br)c1ncc(-c2cccc(C(F)(F)F)c2)[nH]1 (configuration not stated)	none (no result: HSP90 refold inh, HSF1 inhib, Platelet DG rel, dFosB act, HSF1 activator)
CC(=O)Nc1ccc(OS(=O)(=O)c2ccc([N+](=O)[O-])cc2)cc1	HSP90 refold inh 54.6 | HSP90 confirm 75.7 | luciferase ctr inactive
CC(=O)/C(=C\N(C)C)Sc1ccc(C)cc1	HSP90 refold inh 32.7 | HSP90 confirm inactive | luciferase ctr inactive
CNC[C@H]1OCc2ccccc2-c2ccccc2C(=O)N([C@H](C)CO)C[C@H]1C	none (no result: HSP90 refold inh, HSF1 inhib, Platelet DG rel, dFosB act, HSF1 activator)
COc1ccc2cnn(CCOc3ccccc3)c(=O)c2c1OC	HSP90 refold inh 21 | HSP90 confirm 32 | luciferase ctr 20
COc1ccc2cc3c(N)nn(C(=O)c4ccc(F)cc4)c3nc2c1	none
COc1cc(OC)cc(C(=O)Nc2ccc(N3CCN(C(=O)c4cccs4)CC3)cc2)c1	none
CCc1ccc(C(=O)Nc2nc(C)cs2)s1	HSP90 refold inh 43 | HSP90 confirm 56 | luciferase ctr 52
Cc1ccc(C(=O)NCCc2cccs2)cc1	HSP90 refold inh 55 | HSP90 confirm 74 | luciferase ctr 62
Cc1nc2c(-c3ccc(Cl)cc3)cnn2c(N)c1-c1ccc(F)cc1	HSP90 refold inh 69, HSF1 inhib -74 | HSP90 confirm 67 | luciferase ctr 68
Cc1cc(C(=O)OCC(N)=O)c(C)n1-c1ccccc1	none
O=C(Nc1ccccc1C(F)(F)F)c1cc(-c2ccccc2O)on1	HSP90 refold inh 20.7, HSF1 activator 65.5 | HSP90 confirm inactive | luciferase ctr inactive
CC(=O)N(/N=C1\Sc2ccccc2C1=O)c1cccc(C)c1	HSP90 refold inh 40 | HSP90 confirm 76 | luciferase ctr inactive
Cc1ccc(C)c(N(C(=O)c2csnn2)C(C(=O)NC2CCCCC2)c2cccnc2)c1 (configuration not stated)	none
CCOC(=O)c1csc(NC(=O)c2cc3ccccc3o2)n1	HSP90 refold inh 57.6 | HSP90 confirm 88.2 | luciferase ctr inactive
CC1CC(C)C(=O)C(C(CC2CC(=O)NC(=O)C2)OC(=O)CC(=O)c2ccccc2)C1 (configuration not stated)	none (no result: HSP90 refold inh, HSF1 inhib, Platelet DG rel, HSF1 activator)
Nc1ccc(-c2nc3cc(N)ccc3o2)cc1	none
CC(C)C[C@@H](CO)N1CCN(Cc2ccc([N+](=O)[O-])cc2)CCC1=O	none
